Assay results published in PubChem BioAssay.

Experiment: small-molecule microarray binders of probe aCHRDL2, primary screen, biochemical, biotinylated probe, 635/667 nm fluorescence (AID 1100)
Conditions: higher = more signal

SMILES | composite z-score
CO[C@H]1O[C@H](CO)[C@@H](OC(=O)Nc2ccc3c(c2)OCO3)[C@H](OC(=O)Nc2ccc3c(c2)OCO3)[C@@H]1OC(=O)Nc1ccc2c(c1)OCO2 | 0.195
CCCC1(C(=O)OC)C=C2C(=C(C)C(=O)C2C)CN1 (stereo not given) | 0.974
CO[C@H]1O[C@H](CO)[C@@H](OC(=O)Nc2ccccc2)[C@H](OC(=O)c2cc3ccccc3[nH]2)[C@H]1OC(=O)c1cc2ccccc2[nH]1 | 0.759
O=C1O[C@H](c2ccccc2)[C@H](c2ccccc2)N2[C@H]1[C@@H](C(=O)O)[C@]1(C(=O)Nc3ccc(C#CCCO)cc31)[C@H]2c1ccccc1OCCO | 0.094
CCCCC[C@H]1OC[C@@]23C=C(Br)[C@@H](CC12)[C@@]1(CO1)C3=O (stereo not given in full) | -0.515
CCCCN1CC=CC23O[C@@H]4/C=C\CCC(C)OC(=O)C4[C@H]2C(=O)N(CCCO)[C@@H]3C1=O (stereo not given in full) | 0.662
CC[C@@H]1C=C(C(=O)O)[C@H](c2ccc(C#N)cc2)N1S(=O)(=O)c1ccc(C)cc1 | 0.863
O=C1[C@H]2C=C(I)[C@H](C[C@@H]2OCCOCCO)[C@@]12CO2 | -0.751
COCCOC(=O)N1C(=O)[C@@]2(c3cc(C#CC4=CCCCC4)ccc31)[C@H](C(=O)Nc1nc3ccccc3s1)[C@H]1C(=O)O[C@H](c3ccccc3)[C@H](c3ccccc3)N1[C@@H]2c1ccc(O)cc1 | -0.0764
COc1ccc([C@H]2OC[C@@H]3C[C@H](Cc4ccccc4)C(=O)N32)cc1 | -0.598
NC(=O)NCC#Cc1ccc2c(c1)[C@]1(C(=O)N2)[C@H](c2ccccc2OCCO)N2[C@H](c3ccccc3)[C@H](c3ccccc3)OC(=O)[C@H]2[C@@H]1C(=O)O | 0.435
CC1CC/C=C\[C@H]2OC34C=CCN(c5ccc(Cl)cc5)C(=O)[C@H]3N(C(C)CO)C(=O)[C@]4(C)C2C(=O)O1 (stereo not given in full) | 0.158
CCOC(=O)C1=C[C@@H](C(C)C)N(S(=O)(=O)c2ccc(C)cc2)[C@H]1c1ccc(C(F)(F)F)cc1 | 0.703
OCCCC1=CC(c2ccc(CN3CCCC3)cc2)N(Cc2cc3c(cc2Br)OCO3)CC1 (stereo not given) | 0.732
CCCCCCCCCC(O)C1C=CC2C(=O)N(c3ccccc3)C(=O)C2N1Nc1cc(OC)c(OC)c(OC)c1 (stereo not given) | 0.662
COCCCNC(=O)[C@@]1(CCC(=O)OC(C)(C)C)N=C(c2ccc(OCCCO)cc2)O[C@H]1c1ccccc1N=[N+]=[N-] | 1.32
COc1cc(OC)c(C(O)C2C=CC3C(=O)N(Cc4ccccc4)C(=O)C3N2n2cnnc2)cc1Br (stereo not given) | 0.373
C[N+](C)(C)CCCC[C@@H]1NC(=O)[C@@H]2C[C@H](C(=O)NCCCCCCN)[C@H](c3cccc(OCCO)c3)N2C1=O | 1.14

SMILES | composite z-score
O=C1C2C=CC(C(O)C3CC=CCC3)N(Nc3ccccc3)C2C(=O)N1c1ccccc1 (stereo not given) | 1.12
C=CCNC(=O)[C@H]1[C@@H]2C(=O)O[C@@H](c3ccccc3)[C@@H](c3ccccc3)N2[C@@H](c2ccccc2OCCO)[C@]12C(=O)N(C(=O)OCCOC)c1ccc(C#CC3(O)CCCCCC3)cc12 | 0.457
COCCOC(=O)N1C(=O)[C@@]2(c3cc(C#CC4=CCCCC4)ccc31)[C@H](c1ccccc1OCCO)N1[C@H](c3ccccc3)[C@H](c3ccccc3)OC(=O)[C@H]1[C@@H]2C(=O)NC[C@H](O)c1ccccc1 | -0.135
CCCC[C@@H](O)C1=C(COc2ccccc2)C[C@H]2C(=O)N(Cc3ccccc3)C(=O)[C@H]2[C@H]1CO | -0.195
O=C1OCCC/C=C\[C@H]2OC34C=CCN(c5ccc6ccccc6c5)C(=O)[C@H]3N(CCO)C(=O)[C@@H]4C12 (stereo not given in full) | 0.256
COC(=O)c1c(CC[C@@H](CO)NC(=O)N[C@@H](C)Cn2cc(-c3ccccn3)nn2)oc(C(C)=O)c1C(=O)OC | -0.495
CC(C)C[C@@H]1NC(=O)[C@@H]2C[C@H](C(=O)NCCCCCCN)[C@H](c3cccc(OCCO)c3)N2C1=O | 0.532
[N-]=[N+]=Nc1ccccc1C[C@@]1(C(=O)N2CCOCC2)N=C(c2ccc(OCCCO)cc2)O[C@@H]1c1ccccc1 | 0.59
CCOC(=O)C[C@H]1[C@H](OC(=O)c2cc3ccccc3oc2=O)[C@@H](NC(=O)CC(C)C)c2cc(OCCCO)ccc2N1C(=O)c1ccc2ccccc2n1 | -0.53
Cc1ccc(NN2C(C(O)c3c(F)cccc3Cl)C=CC3C(=O)N(C4CCCCC4)C(=O)C32)cc1 (stereo not given) | 1.07
O=C1O[C@@H](c2ccccc2)[C@@H](c2ccccc2)N2[C@@H](c3ccc(OCCO)cc3)[C@]3(C(=O)Nc4ccc(C#CC5=CCCCC5)cc43)[C@@H](C(=O)NC[C@H](O)c3ccccc3)[C@H]12 | -0.762
CCCN1C(=O)[C@]2(Cc3ccccc31)N=C(c1ccc(OCCCO)cc1)O[C@@H]2c1ccccc1 | 0.865
C[N+](C)(C)CCCCCCNC(=O)[C@@H]1C[C@@H]2C(=O)N3CCC[C@H]3C(=O)N2[C@@H]1c1ccc(O)cc1 | 0.614
CCOC(=O)C[C@H]1[C@H](OC(=O)c2ccc(C(=O)c3ccccc3)cc2)[C@@H](NC(=O)CC(C)C)c2cc(OCCCO)ccc2N1C(=O)c1ccccc1 | -0.345
CC1CC/C=C\[C@H]2OC34C=CCN(C(C)C)C(=O)[C@H]3N(CCO)C(=O)[C@@H]4C2C(=O)O1 (stereo not given in full) | 0.701
[N-]=[N+]=Nc1ccccc1C[C@]1(C(=O)N2CCOCC2)COC(c2ccc(OCCCO)cc2)=N1 | 0.948
CCCCCCc1nc(Cc2cc(OC)c(OC)c(OC)c2)cc2c1[Si](C(C)C)(C(C)C)OC2 | -0.623
